Assay results: PubChem BioAssay (NCATS)
Records with an inconclusive call do not appear. A call without a number means that no potency is given here. Values without a mark were called inactive. Activity calls are given as the source filed them. The call rests on the fitted dose curve; in most records, active means well fitted curve in the direction sought with a large enough effect; inconclusive means small, poorly fitted or top-dose-only effect, or another doubt; inactive means no such curve, though single readings can be large; an effect the other way counts as inactive or inconclusive. Peptide text beside a SMILES is read from it.

Legend:
[1] = target: Cellular tumor antigen p53 (Homo sapiens) (UniProt P04637); test: Primary qHTS for small molecule compounds that upregulate eGFP-tagged delta133p53alpha (in N-terminal) cells. (AID 2060322); settings: NCI-H358 eGFP-delta133p53alpha fluorescence, 24 h; activation: hits give high values; further: nearly all actives have a fitted effect of over 75% in size; further: potency means the concentration at half of the fitted maximal effect;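 on activation: cells pre-induced with doxycycline then dosed without doxycycline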
Summary of the method: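 NCI-H358 cells pre-induced 24 h with 10 ng/ml doxycycline for eGFP-delta133p53alpha, plated dox-free and exposed 24 h at 37C to titrated compounds. Fixed, Hoechst-stained; gated GFP peak intensity by laser scanning cytometry, normalized to DMSO (0%) and 57.5 uM 5-azacytidine (100%).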

[2] = target: Aldehyde dehydrogenase, mitochondrial (Homo sapiens) (UniProt P05091); test: qHTS for Inhibitors of the Aldehyde Dehydrogenase Family (ALDH2) Primary screen (AID 2061308); settings: ALDH2 enzyme inhibition qHTS, 1536-well; series mostly up to 56 µM; further: nearly all actives have a fitted effect of over 55% in size
[3] = target: Retinaldehyde dehydrogenase 3 (Homo sapiens) (UniProt P47895); test: qHTS for Inhibitors of the Aldehyde Dehydrogenase Family (ALDH1A3) Primary screen (AID 2061315); settings: ALDH inhibition qHTS; series mostly up to 56 µM

Sequence of Cellular tumor antigen p53 (Homo sapiens) (P04637 whole entry, looked up): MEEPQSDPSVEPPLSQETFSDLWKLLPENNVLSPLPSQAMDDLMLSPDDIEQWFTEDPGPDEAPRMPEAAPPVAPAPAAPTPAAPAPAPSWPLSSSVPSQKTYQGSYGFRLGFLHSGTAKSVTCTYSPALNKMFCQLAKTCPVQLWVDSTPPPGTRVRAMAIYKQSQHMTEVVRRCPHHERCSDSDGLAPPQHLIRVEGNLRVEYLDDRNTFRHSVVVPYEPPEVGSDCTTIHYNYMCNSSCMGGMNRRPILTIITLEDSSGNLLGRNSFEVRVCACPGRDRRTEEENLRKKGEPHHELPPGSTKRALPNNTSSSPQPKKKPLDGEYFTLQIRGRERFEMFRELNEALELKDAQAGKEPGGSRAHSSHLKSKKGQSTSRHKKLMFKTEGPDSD

CC(=O)O[C@@H]1[C@@H](O)[C@H](C)O[C@@H](O[C@H]2[C@@H]3C=CO[C@@H](O[C@@H]4O[C@H](CO)[C@@H](O)[C@H](O)[C@H]4O)[C@@H]3[C@@]3(CO)O[C@@H]23)[C@@H]1OC(=O)/C=C/c1ccccc1
activation [1]: 4.58%
Potency [2]: inactive
Potency [3]: inactive

O=C(c1ccccn1)N(Cc1cccs1)C1(C(=O)NC2CCCCC2)CCCCC1
activation [1]: -1.67%
Potency [2]: inactive
Potency [3]: inactive

Cc1noc(=O)c2ccc(NC(=O)C(O)(CC(C)(C)c3cccc4c3OCC4)C(F)(F)F)cc12 (stereo unspecified)
activation [1]: 19.7%
Potency [2]: inactive
Potency [3]: inactive

COc1cc(CN(CCN)C(=O)c2cccs2)ccc1OCc1ccccc1
activation [1]: 24.3%
Potency [2]: inactive
Potency [3]: inactive

C=C1C2(C)CC3C4(C)OC(C5OC56C4=CC(=O)OC6(C)C)C3(C)C13C(=O)OC(C)C3(O)C2=O (stereo unspecified)
activation [1]: -9.92%
Potency [2]: inactive
Potency [3]: inactive

CCC/C=C/C(=O)O[C@H]1CC(C)(C)CC2[C@@]13[C@H](O)C[C@]1(C)[C@@]2(CCC2[C@@]4(C)CC[C@H](O[C@@H]5O[C@H](C(=O)O)[C@@H](O)[C@H](O[C@@H]6O[C@H](CO)[C@H](O)[C@H](O)[C@H]6O[C@@H]6O[C@@H](C)[C@H](O)[C@@H](O)[C@H]6O[C@@H]6OC[C@](O)(CO)[C@H]6O)[C@H]5O[C@@H]5O[C@H](CO)[C@H](O)[C@H](O)[C@H]5O)C(C)(C)C4CC[C@]21C)O[C@H]3O (stereo partly specified)
activation [1]: -12.5%
activity change, negative = inhibition [2]: 11.6% [at 11.2 µM]
activity change, negative = inhibition [3]: 11% [at 11.2 µM]

CN1C(=O)c2ccccc2NC(=O)[C@]12O[C@@H]2c1cccc(O)c1
activation [1]: -1.53%
Potency [2]: inactive
Potency [3]: inactive

CC(C)=CCC/C(C)=C/CO[C@@H]1O[C@H](CO)[C@@H](OC(=O)/C=C/c2ccc(O)cc2)[C@H](O[C@@H]2O[C@@H](C)[C@H](O)[C@@H](O)[C@H]2O)[C@H]1O
activation [1]: 19.6%
Potency [2]: inactive
Potency [3]: inactive

C[C@@H]1CC[C@]2(C)C3(C)CC[C@@]2(OC3=O)[C@@]12C[C@H](c1ccoc1)OC2=O
activation [1]: 26.7%
Potency [2]: inactive
Potency [3]: inactive

C/C=C(\C)C(=O)O[C@H]1[C@@H](O[C@]2(COC(=O)CC(C)C)O[C@H](COC(=O)C(C)C)[C@@H](OC(C)=O)[C@@H]2O)O[C@H](COC(C)=O)[C@@H](O)[C@@H]1O
activation [1]: 10.7%
Potency [2]: inactive
Potency [3]: inactive

CCC(C)/C=C(C)/C=C/c1cc2c(cn1)C(=O)C(C)(OC(C)=O)C(O)=C2Cl (stereo unspecified)
activation [1]: -6.11%
Potency [2]: inactive
Potency [3]: inactive

COCC1OC(OC(C)(C)C2CCC3(C)C=C(C4CCC5C4(C)CC(O)C4OC(C(C)(C)O)CCC45C)CCC3O2)C(NC(C)=O)C(O)C1O (stereo unspecified)
activation [1]: 5.34%
Potency [2]: inactive
Potency [3]: inactive

CC1NC(=O)CNC(=O)C(C(C)C)NC(=O)C2CCCN2C(=O)C(C(C)C)NC(=O)C(Cc2c[nH]c3ccccc23)NC1=O (stereo unspecified) (cyclo(GAWVPV); configuration not given here)
activation [1]: 3.57%
Potency [2]: inactive
Potency [3]: inactive

C=C1CCC2C(C)(C)CC(=O)CC2(C)C1CCC(C)CCOC(C)=O (stereo unspecified)
activation [1]: -5.34%
Potency [2]: inactive
Potency [3]: inactive

CC12CCC(OC3OC(CO)C(O)C(O)C3OC3OC(CO)C(O)C(O)C3O)CC1CCC1C2CCC2(C)/C(=C3/COC(=O)C3)CCC12O (stereo unspecified)
activation [1]: -0.763%
Potency [2]: inactive
Potency [3]: inactive

COc1ccc(/C=C/C(=O)O[C@@H]2[C@@H](O)[C@H](C)O[C@@H](O[C@H]3[C@@H]4C=CO[C@@H](O[C@H]5O[C@@H](CO)[C@H](O)[C@@H](O)[C@@H]5O)[C@@H]4[C@@]4(CO)O[C@@H]34)[C@@H]2OC(C)=O)cc1
activation [1]: -12.5%
Potency [2]: inactive
Potency [3]: inactive

COc1c(C(O)CC(C)C)ccc2c1C(=O)OCc1cc(C)cc(O)c1O2 (stereo unspecified)
activation [1]: -2.68%
Potency [2]: inactive
Potency [3]: inactive

COC(=O)C[C@H]1C(C)(C)[C@H](OC(=O)C(C)C)C2CC3=C4CC(=O)O[C@@H](c5ccoc5)[C@]4(C)CCC3[C@@]1(C)C2=O (stereo partly specified)
activation [1]: 11.6%
Potency [2]: inactive
Potency [3]: inactive

COc1c2c(c(C)c3c1C(=O)OC3)OC1(C)CC(O)C34OC(O)(CCC3(C)C1C2)OC4(C)C (stereo unspecified)
activation [1]: -6.87%
Potency [2]: inactive
Potency [3]: inactive

CCNC(=O)Nc1ccc(-c2nc3c(c(N4CCOC[C@@H]4C)n2)CCN(c2ncccn2)C3)cc1
activation [1]: -14.3%
Potency [2]: inactive
Potency [3]: inactive

CC1(C(=O)O)CCCC2(C)C3CCC4CC3(CCC12)CC4=O (stereo unspecified)
activation [1]: 16.1%
Potency [2]: inactive
Potency [3]: inactive

C=C1CCC2C(C)(C(=O)O)CCCC2(C)C1CC/C(C)=C\CO (stereo unspecified)
activation [1]: 15.2%
Potency [2]: inactive
Potency [3]: inactive

C/C(=C\C1CCC(C)C2CCC3(C)OC123)C(=O)O (stereo unspecified)
activation [1]: 8.04%
Potency [2]: inactive
Potency [3]: inactive

CC1(C)NC2N(C1=O)c1ccccc1C2(O)CC(C(=O)O)n1cnc2ccccc2c1=O (stereo unspecified)
activation [1]: -9.16%
Potency [2]: inactive
Potency [3]: inactive

O=C(Nc1cccc([N+](=O)[O-])c1)c1cccc(S(=O)(=O)N2CCCCCC2)c1
activation [1]: 1.67%
Potency [2]: inactive
Potency [3]: inactive

C[C@@H]1O[C@@H](O[C@H]2CC[C@@]3(C)C(CC[C@]4(C)C3CC=C3[C@@H]5CC(C)(C)CC[C@]5(C(=O)O[C@@H]5O[C@H](CO)[C@@H](O)[C@H](O)[C@H]5O)CC[C@]34C)[C@]2(C)CO)[C@H](O)[C@H](O[C@@H]2O[C@H](CO)[C@@H](O)[C@H](O)[C@H]2O)[C@H]1O (stereo partly specified)
activation [1]: -6.11%
Potency [2]: inactive
Potency [3]: inactive

COc1cc(CCCO)ccc1O[C@@H]1O[C@H](CO)[C@@H](O)[C@H](O)[C@H]1O
activation [1]: -16.1%
Potency [2]: inactive
Potency [3]: inactive

CC(=O)O[C@H]1C[C@H](OC(C)=O)[C@]2(C)[C@H](CC[C@@]34O[C@@H]3C3=C(C)C(=O)O[C@@H]3C[C@H]42)C1(C)C
activation [1]: 4.46%
Potency [2]: inactive
Potency [3]: inactive

CC(C(O)c1ccccc1)N(C)CCOC(c1ccccc1)c1ccccc1 (stereo unspecified)
Potency [1]: 21.9 µM (active)
Potency [2]: inactive
Potency [3]: inactive

COC(=O)C[C@H]1C(C)(C)[C@H](OC(=O)C(C)C)[C@@]2(O)C(=O)[C@]1(C)C1CC[C@]3(C)C(CC(=O)O[C@H]3c3ccoc3)[C@]13O[C@@H]32 (stereo partly specified)
activation [1]: -17.6%
Potency [2]: inactive
Potency [3]: inactive

CC1(C)COC(=O)[C@@H]1O[C@@H]1O[C@H](CO)[C@@H](O)[C@H](O)[C@H]1O
activation [1]: -11.6%
Potency [2]: inactive
Potency [3]: inactive

COc1c2c(c(C)c3c1C(=O)OC3)O[C@@]1(C)CC(O)C(C(C)(C)O)[C@](C)(CCC(=O)O)[C@H]1C2 (stereo partly specified)
activation [1]: -9.16%
Potency [2]: inactive
Potency [3]: inactive

C[C@H]1CC(=O)C2=C(C1)C(O)C(O)[C@@]1(O)[C@H]2C(=O)c2cccc(O)c2[C@@H]1O (stereo partly specified)
activation [1]: 3.05%
Potency [2]: inactive
Potency [3]: inactive

C=CC(C)(O)C(O)CC1C(C)(O)C(O)C(O)C2C(C)(C)CCCC21C (stereo unspecified)
activation [1]: -20.6%
Potency [2]: inactive
Potency [3]: inactive

C[C@@]1(C(=O)O)CCC[C@@]2(C)C3=CC[C@H]4C[C@@]3(CC[C@H]12)CC4(O)CO (stereo partly specified)
activation [1]: -2.29%
Potency [2]: inactive
Potency [3]: inactive

CC1OC(O[C@H]2CC[C@@]3(C)C(CC[C@]4(C)C3CC=C3C5CC(C)(C)CC[C@]5(C(=O)OC5OC(CO)C(OC6OC(COC7OCC(O)C(O)C7O)C(O)C(O)C6O)C(O)C5O)CC[C@]34C)C2(C)C)C(O)C(O)C1OC1OCC(OC2OCC(O)C(O)C2O)C(O)C1O (stereo partly specified)
activation [1]: -15.3%
activity change, negative = inhibition [2]: -20.7% [at 11.2 µM]
activity change, negative = inhibition [3]: 10.3% [at 11.2 µM]

C=C(CC/C=C(\C)C(=O)O)C1(O)CC=C(C)CC1 (stereo unspecified)
activation [1]: -21.4%
Potency [2]: inactive
Potency [3]: inactive

COc1cc(O)c2c(c1)C1=CC(O)C(O)CC1(C)OC2=O (stereo unspecified)
activation [1]: 2.29%
Potency [2]: inactive
Potency [3]: inactive

COc1cc(C(CO)CO[C@@H]2O[C@H](CO)[C@@H](O)[C@H](O)[C@H]2O)ccc1O (stereo partly specified)
activation [1]: -11.5%
Potency [2]: inactive
Potency [3]: inactive

COc1cc([C@H]2OC[C@@H]3[C@@H](c4ccc(O[C@@H]5O[C@H](CO)[C@@H](O)[C@H](O)[C@H]5O)c(OC)c4)OC[C@]23O)ccc1O
activation [1]: 3.57%
Potency [2]: inactive
Potency [3]: inactive

C=C1C(=O)O[C@@H]2[C@H]1[C@H](O)C[C@]1(C)[C@@H](O)CC=C(C)[C@@H]21
Potency [1]: 15.1 µM (active)
Potency [2]: inactive
Potency [3]: inactive

CCOC(=O)c1ccc(OCCC2CCN(c3ccc(C)nn3)CC2)cc1
activation [1]: -17.9%
Potency [2]: inactive
Potency [3]: inactive

C=C1CCC2C(C)(C(=O)O)CC(O)CC2(C)C1CC/C(C)=C/C(=O)O (stereo unspecified)
activation [1]: -9.92%
Potency [2]: inactive
Potency [3]: inactive

CCc1cccc(CC)c1-n1c(C=C(C)C)c(C(=O)N2CCNCC2)cc(-c2nc(-c3ccc(C(F)(F)F)cc3)cs2)c1=O
activation [1]: 26.3%
Potency [2]: inactive
Potency [3]: inactive

CC1CC(O)C2(OC1=O)OC1C(O)C3C4CCC5CC(OC6OC(CO)C(O)C(O)C6OC6OC(C)C(O)C(O)C6O)CCC5(C)C4CCC3(C)C1C2C (stereo unspecified)
activation [1]: -0.893%
Potency [2]: inactive
Potency [3]: inactive

C=CC(C)(O)CC/C=C(\C)C(=O)OCC1OC(OC2CCC3(C)C(CCC4(C)C3CC=C3C5CC(C)(C)C(O)CC5(C(=O)O)CCC34C)C2(C)C)C(O)C(OC2OC(CO)C(O)C(OC3OC(CO)C(O)C(OC4OC(COC5OC(CO)C(O)C(O)C5O)C(O)C(O)C4O)C3O)C2O)C1O (stereo unspecified)
activation [1]: 9.92%
activity change, negative = inhibition [2]: 1.9% [at 11.2 µM]
activity change, negative = inhibition [3]: -5.36% [at 11.2 µM]

COc1ccccc1-c1cc(Nc2cccc(CS(N)(=O)=O)c2)ncn1
Potency [1]: 8.49 µM (active)
Potency [2]: inactive
Potency [3]: inactive
